An excerpt weighted towards active compounds, which were near 6.8% of everything screened.
PTAP TSG101 blk: blocks PTAP/TSG101 interaction to inhibit HIV-1 budding | Potency, µM (top dose mostly 115 µM), for inactives: top-dose activity change, negative = inhibition, most hits filed as inhibitors | Fluorescence polarization, FITC-PTAP peptide / Tsg101 binding | 340,000 tested, under 10 active | Q99816 | AID 493005; active means well fitted inhibition curve with a large enough effect in the main read-out, with a control signal flat, not every such curve was filed as active; inconclusive means small, poorly fitted or top-dose-only effect, or effect the other way, or a change in a side signal; inactive means no such curve, though single readings can be large or run the other way; further: % of control where 0% means no effect
Target sequence (Q99816 whole entry, looked up): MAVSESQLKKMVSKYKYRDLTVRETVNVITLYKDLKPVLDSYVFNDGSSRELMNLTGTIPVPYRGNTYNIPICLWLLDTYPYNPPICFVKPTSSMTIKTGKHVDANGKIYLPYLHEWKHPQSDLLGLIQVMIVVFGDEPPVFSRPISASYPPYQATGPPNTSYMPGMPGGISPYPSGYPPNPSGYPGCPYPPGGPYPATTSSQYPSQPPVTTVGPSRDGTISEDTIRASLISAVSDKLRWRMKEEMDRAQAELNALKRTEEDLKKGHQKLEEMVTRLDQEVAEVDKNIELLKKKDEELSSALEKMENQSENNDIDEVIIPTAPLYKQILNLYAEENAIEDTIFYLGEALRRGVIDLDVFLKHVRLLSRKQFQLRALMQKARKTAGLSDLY
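Steps: Tsg101 binding domain dispensed (10 uM final), compounds pinned in DMSO, FITC-labeled PTAP-motif peptide added (50 nM final); after 20 min binding at room temperature, polarization measured.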
PINK1 modulator: modulators of PINK1 expression; AID 624263; Potency, µM (titrated, usually from 76.6 µM), inactives show at the top dose activation (PINK1 increase), hits mostly activators; actives 0.2% (n = 410,000); PINK1 immunofluorescence, high-content cytometry, 24 h; active means well fitted activation curve with a large enough effect; inconclusive means small, poorly fitted or top-dose-only effect; cell line not stated here; further: % of control where 0% means no effect; nearly all actives have a fitted effect of over 65% in size
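Compound titrations (5 concentrations, 24 h) on a stable cell line; DMSO and CCCP controls. Endpoint: fixed-cell PINK1 immunofluorescence with mitochondrial, cell and nuclear markers, scanned by microplate cytometer.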
MCF10A rerep: inducers of DNA re-replication in MCF 10A breast cells. MCF 10A DNA re-replication, Hoechst nuclear intensity, 48 h. Potency, µM (top dose mostly 46.1 µM), inactives show at the top dose activity, positive = re-replication, usual class: activators. actives 2.9% (n = 350,000). AID 624296; further: % of control where 0% means no effect; nearly all actives have a fitted effect of over 50% in size
SW480 rerep: DNA re-replication induction in SW480 cells. SW480 DNA re-replication, Hoechst DNA content imaging, 48 h. Potency, µM (top dose mostly 46.1 µM), for the others: at the highest dose re-replication activation, usual class: activators. actives 1.8% (n = 340,000). AID 624297; further: % of control where 0% means no effect; nearly all actives have a fitted effect of over 55% in size
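Image-based read-out: total Hoechst fluorescence of nuclei (405 nm excitation, 500-530 nm emission), with hits raising the fraction of high-intensity nuclei. SW480 colon cells incubated 48 hr with compounds at 37 C.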
KB-3-1 tox: kills parental KB-3-1 adenocarcinoma cells; KB-3-1 viability, CellTiter-Glo ATP luminescence, 72 h; Potency, µM (doses to about 46.1 µM), usual class: cytotoxic; actives 1.4% (n = 400,000); further: on the % scale 0 is the no-effect control and ±100 the full control effect; nearly all actives have a fitted effect of over 60% in size
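Parental KB-3-1 viability, qHTS format: 72 h compound exposure, 37 °C; CellTiter-Glo; media-only wells and DMSO plates as controls; concentration-effect fits on corrected data.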
KB-V1 cytotox: KB-V1 MDR subline cytotoxicity; Potency, µM (titrated, usually from 46.1 µM), most hits filed as cytotoxic; KB-V1 MDR cells viability, CellTiter-Glo, 72 h; actives 3.4% (n = 400,000); further: on the % scale 0 is the no-effect control and ±100 the full control effect; nearly all actives have a fitted effect of over 60% in size
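KB-V1 MDR subline cells in DMEM (phenol-red free, 10% FBS) exposed to compounds in qHTS concentration series for 72 h at 37 degrees C. Viability read by CellTiter-Glo luminescence; concentration-effect curves fitted after normalization and correction.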
Starred values were filed as active, the others as inactive; i = inactive; u = inconclusive; x = no result shown; [ ] = remark or other dose. Unless noted, the call rests on the fitted dose curve; in most records, active means well fitted curve in the direction sought with a large enough effect; inconclusive means small, poorly fitted or top-dose-only effect, or another doubt; inactive means no such curve, though single readings can be large; an effect the other way counts as inactive or inconclusive. Potency means the concentration at half of the fitted maximal effect.

SMILES	PTAP TSG101 blk	PINK1 modulator	MCF10A rerep	SW480 rerep	KB-3-1 tox	KB-V1 cytotox
C=CCNc1nc(-c2sc(NC(=O)C(C)(C)C)nc2C)c(-n2cc(-c3ccccc3)nn2)s1	x	0%	x	x	u	16µM*
COc1ccccc1/C=C/c1nc(S(=O)(=O)c2ccccc2)c(N2CCC(C(N)=O)CC2)o1	2%	3%	u	18µM*	i	i
Cc1ccccc1NS(=O)(=O)c1ccc(C(=O)NNC(=O)c2ccccc2O)cc1	-2%	2%	5%	15µM*	u	i
CNC(=O)C1CCC(Cn2c(=O)c3sccc3n(CC(=O)N3CCC(C)CC3)c2=O)CC1 (stereo not drawn)	x	0%	x	x	i	u
Cn1cccc1C(=O)N1CCC[C@@]2(CCN(Cc3cc(C(F)(F)F)cc(C(F)(F)F)c3)C2)C1	x	1%	x	x	x	x
O=c1[nH]c(/C(Cl)=C/c2cc(Cl)ccc2O)nc2cc(Cl)ccc12	7%	-2%	15µM*	26%	u	15µM*
S=c1[nH]nc(C2CCCCC2)n1/N=C/c1ccccc1Cl	-3%	8%	u	-1%	i	i
O=C(CSc1ncc2c(n1)-c1ccccc1N(Cc1ccc(Cl)cc1)S2(=O)=O)c1ccc(Cl)cc1	x	4%	x	x	i	i
CCCCCCCCCCCCCCCC[n+]1ccc(/C=N/O)cc1	-3%	-1%	2.6µM*	21µM*	2.9µM*	i
CCCc1c(C(=O)N/N=C(\C)c2ccccc2O)nnn1-c1nonc1N	x	2%	x	x	i	i
CCn1cc(C(=O)NCC(C)C)c(=O)c2cc(F)c(N3CCN(C(=O)c4ccco4)CC3)cc21	-3%	0%	u	-2%	i	16µM*
COc1ccc(-n2c(-c3ccc(Br)cc3)c[n+]3c2CCc2ccccc2-3)cc1	-6%	28µM*	18µM*	6%	2.6µM*	i
CCc1cccc(CC)c1NC(=O)/C(C#N)=C/c1ccccc1C(F)(F)F	-6%	-2%	12µM*	-80%	u	u
Cc1oc(-c2cccc(NC(=O)C3CCCN(C)C3)c2)nc1CNC(=O)c1coc2c1C(=O)CCC2 (stereo not drawn)	x	1%	x	x	x	x
CN(C)S(=O)(=O)c1cccc(C(=O)Nc2cc(Cl)cc(Cl)c2)c1	0%	1%	u	11%	i	u
Nc1ccc(S(=O)(=O)N2CCOCC2)cc1	x	0%	x	x	u	i
COc1ccc(S(=O)(=O)N(CC(=O)NCCSc2ccccc2)c2ccc(C)cc2)cc1	x	-1%	x	x	u	i
CCOC(=O)c1ccc(NC(=O)CN2c3ccccc3S(=O)(=O)c3ccccc32)cc1	x	1%	x	x	i	i
CCCCCCSc1cccc(-c2nc3ccc(C)cn3c2NCc2ccccc2)c1	1%	25µM*	u	-7%	i	i
CN1CCN(C(=S)SCC(=O)Nc2nc(-c3ccccc3)c(-c3ccccc3)o2)CC1	-4%	5%	12µM*	-108%	u	21µM*
O=C(CN1C(=O)c2cccc3cccc1c23)Nc1ccccc1C(=O)NCc1ccco1	0%	0%	21µM*	28%	i	u
COc1ccc2oc(=Nc3cc(F)ccc3F)c(C(N)=O)cc2c1	-4%	1%	u	u	7.3µM*	u
CCOc1ccc(/C=C/c2nc(C#N)c(NCCc3ccccc3)o2)cc1	x	6%	x	x	x	x
Cc1ccccc1-c1cc(C(=O)Nc2sc(C)c(C)c2C(N)=O)c2ccccc2n1	-2%	6%	-6%	0%	i	16µM*
CCOc1ccc(-n2c(SCC(=O)Nc3cc(C)ccc3C)nc3c([nH]c4ccccc43)c2=O)cc1	x	-3%	x	x	i	i
Cc1ccc(NC(=O)CN(Cc2ccco2)Cc2ccccc2O)cc1C	0%	u	u	u	u	i

Compound activity (PubChem)
